From PubChem BioAssay (EPA / NIEHS)
Activity calls are given as the source filed them. Rule for the calls: active = hit-call score of the fitted dose curve at least 0.9, where 1 is the maximum; inactive = score below 0.9.

Columns and labels:
[1] = APR_HepG2_P-H2AX_72hr: Apredica 72-hour HepG2 Assay for H2AX Phosphorylation (AID 2282916); settings: imaging, actives raise or lower the signal;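 note: phospho-histone H2A.x immunostain intensity per cell marking DNA damage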
Method in brief: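 Human hepatoma HepG2 cells are dosed across ten concentrations (0.39 to 200 uM, 0.5% v/v DMSO) and incubated 72 hr. Phospho-histone H2A.x is then detected by antibody staining alongside c-Jun and Hoechst, and quantified by automated fluorescence imaging.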

[2] = APR_HepG2_MitoMembPot_72hr: Apredica 72-hour HepG2 Assay for Mitochondrial Membrane Potential (AID 2282917); settings: imaging, actives raise or lower the signal
Method in brief: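 HepG2 cells dosed 72 hr with compound at 0.39–200 uM in duplicate, 0.5% v/v DMSO final. Mitochondria stained with 250 nM MitoTracker Red CMXRos for 30 min before formaldehyde fixation, imaged by high-content fluorescence; bidirectional fit versus DMSO.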

[3] = APR_HepG2_MitoticArrest_72hr: Apredica 72-hour HepG2 Assay for Mitotic Arrest (AID 2282918); settings: high-content imaging, actives raise or lower the signal
Method in brief: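 Read-out is phospho-histone H3 immunofluorescence with Hoechst nuclear segmentation, imaged at 20x. Human HepG2 liver cells received ten concentrations (0.39–200 uM, final DMSO 0.5% v/v) for 72 hr before fixation. Gain or loss of signal was fitted relative to DMSO.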

[4] = APR_HepG2_MicrotubuleCSK_72hr: Apredica 72-hour HepG2 Assay for Microtubule CSK Stabilty (AID 2282919); settings: HepG2 microtubule cytoskeleton, high-content imaging, actives raise or lower the signal
Method in brief: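 HepG2, 72 hr cmpd exposure, 0.39–200 uM (10 pts, duplicate), 0.5% DMSO. 3.7% formaldehyde fix, 0.5% Triton perm, anti-alpha-tubulin/Cy5 plus Hoechst. HCS fluorescence intensity; bidirectional fit vs DMSO baseline; taxol as positive control.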

[5] = APR_HepG2_P-H2AX_24hr: Apredica 24-hour HepG2 Assay for H2AX Phosphorylation (AID 2282920); settings: high-content imaging, actives raise or lower the signal
Method in brief: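 HepG2, 24 hr, cpd 0.39–200 uM (10 conc, duplicate), DMSO 0.5% v/v final. Fix 3.7% formaldehyde, Triton X-100 permeabilize, anti-phospho-H2A.x 1:200 + Hoechst 2 ug/mL. Imaged, bidirectional fit vs DMSO.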

[6] = APR_HepG2_StressKinase_72hr: Apredica 72-hour HepG2 Assay for Stress Kinase (AID 2282921); settings: HepG2 stress kinase (phospho-c-Jun) imaging, actives raise or lower the signal
Method in brief: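 After a 72 h compound treatment spanning 0.39 to 200 uM, formaldehyde-fixed cells are labelled for phosphorylated c-Jun and nuclei, imaged by automated fluorescence microscopy, and activity is fitted in both directions relative to DMSO controls.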

[7] = APR_HepG2_StressKinase_24hr: Apredica 24-hour HepG2 Assay for Stress Kinase (AID 2282922); settings: HepG2 stress kinase (phospho-c-Jun) imaging, actives raise or lower the signal
Method in brief: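 Read-out: phospho-c-Jun immunofluorescence (Cy3 secondary) quantified by high-content imaging at 20x, nuclei defined by Hoechst 33342. Human HepG2 liver cells dosed 24 hr, 0.39–200 uM, DMSO 0.5% v/v; gain or loss of signal fitted relative to DMSO.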

[8] = APR_HepG2_p53Act_72hr: Apredica 72-hour HepG2 Assay for p53 Activation (AID 2282923); settings: high-content imaging, actives raise or lower the signal;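 note: average cellular p53 protein immunofluorescence intensity in HepG2 cells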
Method in brief: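 Imaging-based endpoint: after 72 hr compound exposure (up to 200 uM, 0.5% DMSO), fixed and permeabilized monolayers were labelled with anti-p53 antibody and imaged; signal change in either direction was fitted relative to DMSO controls.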

[9] = APR_HepG2_MitoMass_72hr: Apredica 72-hour HepG2 Assay for Mitochondrial Mass (AID 2282924); settings: high-content imaging, actives raise or lower the signal;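 note: MitoTracker Red CMXRos stain intensity per cell imaged as mitochondrial mass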
Method in brief: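 Read-out: MitoTracker Red fluorescence intensity from automated imaging (20x, six fields per well) in human HepG2 liver cells. Dosing ran 72 hr, 0.39–200 uM, 0.5% DMSO; bidirectional curve fitting versus DMSO baseline.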

[10] = APR_HepG2_NuclearSize_72hr: Apredica 72-hour HepG2 Assay for Nuclear Size (AID 2282925); settings: high-content imaging, actives raise or lower the signal
Method in brief: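 Read-out: nuclear diameter from Hoechst 33342 images (ArrayScan, 20x, six fields/well), via cell-cycle image analysis. HepG2 were dosed 0.39–200 uM for 72 hr in 0.5% DMSO. Bidirectional fit relative to DMSO.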

[11] = ATG_CRE_CIS: Attagene CIS-FACTORIAL HepG2 Assay for human cAMP Responsive Element (CRE) binding protein 3 (AID 2282926); settings: HepG2 CRE cis-reporter, Attagene multiplexed mRNA; actives raise or lower the signal
Method in brief: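 Assay format: transient reporter transfection of HepG2, 24 h treatment, total RNA isolation with DNase I step. Reporter abundance read by fluorescence after PCR and capillary separation; DMSO-normalised gain or loss fitting.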

[12] = target: CCAAT/enhancer-binding protein beta (Homo sapiens) (UniProt P17676); test: ATG_C_EBP_CIS: Attagene CIS-FACTORIAL HepG2 Assay for human CCAAT/Enhancer Binding Protein (C/EBP) beta (AID 2282927); settings: HepG2 Attagene cis-factorial transcription factor reporter; actives raise or lower the signal
Chain of CCAAT/enhancer-binding protein beta (Homo sapiens) (P17676 whole entry, looked up): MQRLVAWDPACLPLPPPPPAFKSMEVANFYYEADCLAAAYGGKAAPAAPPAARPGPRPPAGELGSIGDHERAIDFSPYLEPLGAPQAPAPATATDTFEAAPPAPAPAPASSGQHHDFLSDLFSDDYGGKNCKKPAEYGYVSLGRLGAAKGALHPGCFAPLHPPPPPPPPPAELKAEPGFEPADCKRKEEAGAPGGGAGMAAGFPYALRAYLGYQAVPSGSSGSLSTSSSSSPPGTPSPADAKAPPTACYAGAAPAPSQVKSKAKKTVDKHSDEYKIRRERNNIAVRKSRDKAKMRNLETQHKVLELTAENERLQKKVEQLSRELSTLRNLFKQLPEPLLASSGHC
Method in brief: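 Transiently transfected HepG2 (MRTU library, endogenous TF-driven promoters); 24 h dosing; total RNA → oligo(dT) RT → PCR → 6-FAM primer extension → HpaI digest → CE; fit bidirectionally vs DMSO.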

[13] = ATG_CMV_CIS: Attagene CIS-FACTORIAL HepG2 Assay for human CMV (Internal Marker) (AID 2282928); settings: HepG2 CMV promoter reporter, transcription factor profiling; actives raise or lower the signal;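 note: endpoint acts as a background internal control marker rather than a target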
Method in brief: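 Fluorescence intensity of RT-PCR-derived reporter fragments, resolved by capillary electrophoresis, gives the signal. HepG2 liver cells bearing transfected cis-element reporters were treated 24 h; activity in either direction was fit relative to DMSO-treated controls.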

[14] = ATG_DR4_LXR_CIS: Attagene CIS-FACTORIAL HepG2 Assay for human Liver X Receptor (LXR), DR4 submotif (AID 2282929); settings: HepG2 Attagene DR4 cis-reporter, mRNA transcription; actives raise or lower the signal
Method in brief: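 Measures endogenous transcription factor activity via a DR4-driven reporter transcript in human HepG2 cells. Compounds incubated 24 h; mRNA quantified by RT-PCR and capillary electrophoresis, analysed as gain or loss of signal versus DMSO.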

[15] = target: Aryl hydrocarbon receptor (Homo sapiens) (UniProt P35869); test: ATG_Ahr_CIS: Attagene CIS-FACTORIAL HepG2 Assay for human Aryl Hydrocarbon Receptor (Ahr) (AID 2282930); settings: HepG2 AhR cis-factorial reporter transcription; actives raise or lower the signal
Chain of Aryl hydrocarbon receptor (Homo sapiens) (P35869 whole entry, looked up): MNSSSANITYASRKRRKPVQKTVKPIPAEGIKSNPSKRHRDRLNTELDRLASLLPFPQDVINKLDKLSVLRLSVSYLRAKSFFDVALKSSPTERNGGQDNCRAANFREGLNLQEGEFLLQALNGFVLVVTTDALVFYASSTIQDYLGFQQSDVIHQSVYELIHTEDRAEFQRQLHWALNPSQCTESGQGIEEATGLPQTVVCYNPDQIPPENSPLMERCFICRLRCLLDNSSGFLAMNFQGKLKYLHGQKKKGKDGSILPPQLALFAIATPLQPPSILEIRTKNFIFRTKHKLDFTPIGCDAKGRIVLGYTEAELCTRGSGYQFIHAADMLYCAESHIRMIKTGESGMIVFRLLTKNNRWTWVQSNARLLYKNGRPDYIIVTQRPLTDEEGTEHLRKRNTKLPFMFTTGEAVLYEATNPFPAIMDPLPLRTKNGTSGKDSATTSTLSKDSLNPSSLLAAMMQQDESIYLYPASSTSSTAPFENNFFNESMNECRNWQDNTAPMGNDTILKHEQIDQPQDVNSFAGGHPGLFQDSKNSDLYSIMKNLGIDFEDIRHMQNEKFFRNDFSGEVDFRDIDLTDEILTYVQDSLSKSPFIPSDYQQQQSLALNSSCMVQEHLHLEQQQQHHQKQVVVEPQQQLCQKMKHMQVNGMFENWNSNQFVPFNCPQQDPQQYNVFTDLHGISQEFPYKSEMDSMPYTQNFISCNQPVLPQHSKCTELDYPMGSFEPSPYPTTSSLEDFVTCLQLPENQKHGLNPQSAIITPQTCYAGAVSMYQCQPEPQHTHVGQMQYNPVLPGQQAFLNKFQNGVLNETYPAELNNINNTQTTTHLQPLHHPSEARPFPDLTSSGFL
Method in brief: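 Read-out: reporter mRNA quantified by RT-PCR with fluorescent primer extension and capillary electrophoresis. Human HepG2 liver cells carried transfected cis-promoter reporter units and were exposed to chemical for 24 h; gain or loss fitted relative to DMSO.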

[16] = ATG_BRE_CIS: Attagene CIS-FACTORIAL HepG2 Assay for human Bone Morphogenetic Protein (BMP) Response Element (BRE) (AID 2282933); settings: HepG2 BMP response element reporter, Attagene transcription factor profiling; actives raise or lower the signal
Method in brief: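 Endogenous transcription factor activity at a BMP response element was monitored in transfected HepG2 cells 24 h after dosing. Fluorescent RT-PCR products were resolved by capillary electrophoresis, and activity was fitted in both directions versus DMSO.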

[17] = target: Transcription factor E2F1 (Homo sapiens) (UniProt Q01094); test: ATG_E2F_CIS: Attagene CIS-FACTORIAL HepG2 Assay for human E2F Transcription Factor 1 (AID 2282935); settings: HepG2 Attagene cis-reporter, E2F reporter RNA transcripts; actives raise or lower the signal
Chain of Transcription factor E2F1 (Homo sapiens) (Q01094 whole entry, looked up): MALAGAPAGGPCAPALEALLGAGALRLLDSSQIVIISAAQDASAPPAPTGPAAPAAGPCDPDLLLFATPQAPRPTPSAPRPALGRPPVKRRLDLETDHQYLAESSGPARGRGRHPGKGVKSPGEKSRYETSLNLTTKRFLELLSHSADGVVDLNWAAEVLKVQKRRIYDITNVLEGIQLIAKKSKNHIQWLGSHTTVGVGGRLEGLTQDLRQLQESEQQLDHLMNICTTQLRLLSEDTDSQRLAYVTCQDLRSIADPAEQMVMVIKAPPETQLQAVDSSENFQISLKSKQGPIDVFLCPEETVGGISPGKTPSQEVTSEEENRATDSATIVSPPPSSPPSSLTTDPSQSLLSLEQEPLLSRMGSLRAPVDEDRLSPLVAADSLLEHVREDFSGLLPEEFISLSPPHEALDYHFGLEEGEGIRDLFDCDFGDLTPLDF
Method in brief: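 Liver-derived HepG2 cells expressing transfected promoter-driven reporter units received test chemical for 24 hours. Signal gains or losses were fitted bidirectionally against DMSO.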

[18] = ATG_AP_1_CIS: Attagene CIS-FACTORIAL HepG2 Assay for human Activator Protein 1 (AP-1) (AID 2282931); settings: HepG2 Attagene cis-factorial AP-1 reporter mRNA; actives raise or lower the signal
Method in brief: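 Bidirectional concentration-response fitting against DMSO controls. Underlying signal: reporter mRNA from cis-promoter constructs in transiently transfected HepG2, measured after 24 h by RT-PCR and capillary electrophoresis.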

[19] = ATG_AP_2_CIS: Attagene CIS-FACTORIAL HepG2 Assay for human Activator Protein 2 (AP-2) (AID 2282932); settings: HepG2 AP-2 cis-reporter, Attagene transcription factor profiling; actives raise or lower the signal
Method in brief: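 Liver-derived HepG2 line, cis-reporter system measuring endogenous factors; 24 h dosing; reporter mRNA detected by fluorescent RT-PCR and capillary electrophoresis.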

[20] = target: Retinoic acid receptor alpha (Homo sapiens) (UniProt P10276); test: ATG_DR5_RAR_CIS: Attagene CIS-FACTORIAL HepG2 Assay for human Retinoic Acid Receptor Alpha (RARE), DR5 submotif (AID 2282934); settings: HepG2 Attagene cis-factorial RARE DR5 reporter, mRNA; actives raise or lower the signal;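 for AC50: reporter responds to endogenous RAR alpha beta and gamma in HepG2 not RARA alone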
Chain of Retinoic acid receptor alpha (Homo sapiens) (P10276 whole entry, looked up): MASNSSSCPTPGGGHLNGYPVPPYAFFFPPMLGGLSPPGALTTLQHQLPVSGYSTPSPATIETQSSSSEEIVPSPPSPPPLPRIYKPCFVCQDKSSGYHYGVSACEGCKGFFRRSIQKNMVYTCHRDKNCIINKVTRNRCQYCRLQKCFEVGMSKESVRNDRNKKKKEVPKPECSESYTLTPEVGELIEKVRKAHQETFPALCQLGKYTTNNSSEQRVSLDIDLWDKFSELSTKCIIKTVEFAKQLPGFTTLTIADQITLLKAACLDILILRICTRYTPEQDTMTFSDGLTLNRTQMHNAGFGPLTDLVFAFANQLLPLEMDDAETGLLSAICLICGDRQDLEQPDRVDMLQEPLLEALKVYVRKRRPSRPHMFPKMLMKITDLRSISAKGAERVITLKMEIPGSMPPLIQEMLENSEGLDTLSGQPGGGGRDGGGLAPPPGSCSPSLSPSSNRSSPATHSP
Method in brief: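 Read-out: DR5-driven reporter transcript measured by RT-PCR, 6-FAM primer extension, HpaI digest and capillary electrophoresis. Human HepG2 liver cells carry transiently transfected cis-element reporter constructs; dosing lasts 24 h. Gain or loss of signal fitted against DMSO baseline.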

Measured: AC50

COP(=O)(OC)SCn1c(=O)oc2cc(Cl)cnc21
active: [1] 53.8 µM | [3] 68.3 µM | [4] 56.3 µM | [6] 26.3 µM | [11] 18.1 µM | [14] 10.4 µM
not listed: [18] | [19] | [20]
inactive: all other assays above

CNC(=O)ON=C(C)SC
not listed: [7] | [20]
inactive: all other assays above

CCCOCC(=Nc1ccc(Cl)cc1C(F)(F)F)n1ccnc1
active: [13] 7 µM | [14] 1.39 µM | [20] 0.295 µM
not listed: [18] | [19]
inactive: all other assays above

C#CC(C)(C)NC(=O)c1cc(Cl)cc(Cl)c1
active: [11] 29 µM | [12] 20.5 µM | [13] 39.3 µM | [16] 22.5 µM
not listed: [19]
inactive: all other assays above

CCNc1nc(Cl)nc(NC(C)(C)C#N)n1
not listed: [20]
inactive: all other assays above
